Reference: publication PMC6925144, “A prospective compound screening contest identified broader inhibitors for Sirtuin 1” (Scientific Reports, 2019)
Whole data set: some 3,200 compounds, median “TSA(without NAD+) / Primary screening (TSA) / delta Tm (K)” near -0.07, cut for the highest 2% near 0.37. The entries come from a sample that favours the highest values as a whole.

Molecular target: NAD-dependent deacetylase Sirtuin 1 (human, UniProt Q96EB6)
Test: primary screen, delta tm
Set-up: single well (n = 1)
Settings: 10 µM
Method: A total of 3,192 compounds extracted from the proposed lists were first screened by thermal shift assay (TSA), which determined a melting temperature shift (ΔTm) of Sirtuin 1 upon the addition of a test compound at a concentration of 10 µM (n = 1) with primary hit criteria of ΔTm > 0.45 K or ΔTm < −1.5 K. Primary hits (48 compounds) were retested in the same assay at three concentrations (5, 10, 20 µM, n = 4) for hit confirmation and for dose-dependency check. Secondary hits (41 compounds) were checked their selectivity for Sirtuin 1 based on counterscreening on unrelated protein targets (bovine carbonic anhydrase (CA) and recombinant SH2 domain of hABL1 kinase (ABL1)) at three different concentrations (5, 10, 20 µM, n = 4), which yielded 38 hit compounds, hereafter referred to as TSA hits. The TSA screening above was conducted in the absence of NAD+.

NAD-dependent deacetylase Sirtuin 1, sequence (Q96EB6 2-747 limits assumed): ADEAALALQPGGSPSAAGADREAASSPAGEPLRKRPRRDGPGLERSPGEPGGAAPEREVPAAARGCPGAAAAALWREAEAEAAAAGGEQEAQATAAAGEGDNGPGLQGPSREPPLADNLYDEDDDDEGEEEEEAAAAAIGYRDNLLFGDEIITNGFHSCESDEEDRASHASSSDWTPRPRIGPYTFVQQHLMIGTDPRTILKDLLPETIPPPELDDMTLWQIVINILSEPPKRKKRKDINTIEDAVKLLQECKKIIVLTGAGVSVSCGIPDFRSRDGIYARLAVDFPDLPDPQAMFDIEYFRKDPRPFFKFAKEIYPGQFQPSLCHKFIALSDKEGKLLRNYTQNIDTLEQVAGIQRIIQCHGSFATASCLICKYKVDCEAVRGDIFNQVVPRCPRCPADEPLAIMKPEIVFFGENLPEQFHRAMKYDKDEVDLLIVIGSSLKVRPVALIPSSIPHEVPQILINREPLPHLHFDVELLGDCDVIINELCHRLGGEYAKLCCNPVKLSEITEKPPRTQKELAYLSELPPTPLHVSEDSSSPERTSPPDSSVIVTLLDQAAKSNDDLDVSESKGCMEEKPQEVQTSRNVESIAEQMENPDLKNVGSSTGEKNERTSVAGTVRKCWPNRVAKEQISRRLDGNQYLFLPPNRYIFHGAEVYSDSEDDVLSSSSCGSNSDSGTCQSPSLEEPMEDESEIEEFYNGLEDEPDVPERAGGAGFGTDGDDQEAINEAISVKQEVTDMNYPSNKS

In order of falling “TSA(without NAD+) / Primary screening (TSA) / delta Tm (K)” value:
1. NC1=Nc2nc3ccccc3n2C(c2ccc(-c3ccc(C(=O)O)cc3)o2)N1 (centres unmarked)  1.36 K
2. O=C(COc1ccccc1C(=O)Nc1ccc(S(=O)(=O)Nc2nccs2)cc1)Nc1cccc(C(F)(F)F)c1  0.98 K
3. Cc1ccc([N+](=O)[O-])cc1S(=O)(=O)Nc1ccc(C(=O)OC(C)C(=O)NC23CC4CC(CC(C4)C2)C3)cc1 (centres unmarked)  0.86 K
4. COc1ccc(NC(=O)CSc2nnc(Nc3ccc(SC(F)F)cc3)s2)cc1OC  0.73 K
5. Cc1cc(F)ccc1N1CCCC(Nc2ccc3nnnn3n2)C1 (centres unmarked)  0.63 K
6. c1ccc(-c2[nH]c3c(ccc4ccccc43)c2-c2ccccc2)cc1  0.52 K
7. CCCCOC(=O)c1ccc(NC(=O)COC(=O)CNC(=O)C23CC4CC(CC(C4)C2)C3)cc1  0.48 K
8. O=C1/C(=C/NNC(=O)C23CC4CC(CC(C4)C2)C3)c2ccccc2C(=O)N1Cc1ccccc1  0.46 K
9. c1ccc(-c2[nH]c3ccccc3c2-c2ccccc2)cc1  0.45 K
10. COc1ccc(N2C(=O)/C(=C/NNC(=O)C34CC5CC(CC(C5)C3)C4)c3ccccc3C2=O)cc1  0.43 K
11. O=C(Nc1cccc(-c2nc(C3CC3)no2)c1)c1cccc(NC(=O)C2CCCCC2)c1  0.42 K
12. CCc1c(C)c(C#N)c2nc3ccccc3n2c1S  0.39 K
13. Oc1cccc2c1Cc1c-2nc2ccc(Cl)cc2c1-c1ccccc1Cl  0.38 K
14. O=C1NC(=O)c2ccccc2/C1=C\NNC(=O)C12CC3CC(CC(C3)C1)C2  0.33 K
15. O=C(CC12CC3CC(CC(C3)C1)C2)NN/C=C1/C(=O)N(Cc2ccccc2)C(=O)c2ccccc21  0.32 K
16. O=C(COC(=O)CNC(=O)C12CC3CC(CC(C3)C1)C2)Nc1ccccc1Cc1ccccc1  0.13 K
17. Cc1ncc(CN2CCC(Nc3ccc4nnnn4n3)C(C)C2)s1 (centres unmarked)  0.12 K
18. Nc1nc(-c2c(-c3ccccc3)[nH]c3ccccc23)cs1  0.09 K
19. COc1ccc(CN2C(=O)/C(=C/NNC(=O)CC34CC5CC(CC(C5)C3)C4)c3ccccc3C2=O)cc1  0.09 K
20. Cc1cccc(-n2ccnc2SCC(=O)Nc2ccc(S(=O)(=O)Nc3nccs3)cc2)c1C  0.08 K
21. COc1ccc(/C=N/c2ccc(C(=O)O)cc2)cc1Br  0.07 K
22. N#Cc1c(Cn2nnc3ccccc3c2=O)cn2ccccc12  0.07 K
23. Cc1ccc(Nc2nnc(SCC(=O)NC(=O)NCc3ccco3)s2)cc1  0.07 K
24. CC(NC(=O)COC(=O)CNC(=O)c1ccc(-c2ccccc2)cc1)C12CC3CC(CC(C3)C1)C2 (centres unmarked)  0.06 K
25. COc1cc(C(C)=O)ccc1COc1ccc(C(=O)OC(C)C(=O)NC23CC4CC(CC(C4)C2)C3)cc1OC (centres unmarked)  0.05 K
26. Cc1nc2cc(NC(=O)C3Cc4ccccc4O3)ccc2o1 (centres unmarked)  0.03 K
27. CCOc1ccc(CCNC(=O)COC(=O)CNC(=O)C23CC4CC(CC(C4)C2)C3)cc1OCC  0.03 K
28. O=C(O)C1CC(=O)N(c2cccc(-c3nc(C4CC4)no3)c2)C1 (centres unmarked)  0.03 K
29. COc1ccc(C(=O)C2=C(O)C(=O)N(CCCN3CCOCC3)C2c2ccco2)cc1Cl (centres unmarked)  0.02 K
30. Cc1nc2ccccc2nc1SCc1cc(=O)n2ccsc2n1  0.02 K
31. Cc1cccc2c(CC(=O)O)c(-c3ccccc3)[nH]c12  -0.02 K
32. CC(C)(CNc1ncnc2ccsc12)C(N)=O  -0.02 K
33. NC(=O)c1ncn(-c2ccncc2)c1N  -0.02 K
34. NC(=O)COC(=O)c1ccc(OCC(=O)Nc2cccc(C(F)(F)F)c2)cc1  -0.02 K
35. O=C1/C(=C/c2ccc(Br)cc2F)Cc2c(O)cccc21  -0.03 K
36. Cc1ccc(Nc2nnc(SCC(=O)Nc3cc(C)c(C)cc3[N+](=O)[O-])s2)cc1  -0.03 K
37. CC(OC(=O)c1cccc(S(=O)(=O)NCc2ccccc2)c1)C(=O)NC12CC3CC(CC(C3)C1)C2 (centres unmarked)  -0.03 K
38. Cc1c(CCC#N)c(Cl)n2c(nc3ccccc32)c1C#N  -0.04 K
39. O=C(CCl)c1c(-c2ccccc2)[nH]c2ccccc12  -0.04 K
40. Cc1cccc(Nc2nnc(SCC(=O)Nc3ccc(C(N)=O)cc3)s2)c1  -0.04 K
41. O=C(NC1=NCCS1)c1cc(Cl)ccc1O  -0.05 K
42. CC(C)Oc1ccc(C(=O)C2=C(O)C(=O)N(CCCN3CCOCC3)C2c2ccncc2)cc1 (centres unmarked)  -0.07 K
43. CCc1c(C)c(C#N)c2nc3ccccc3n2c1Cl  -0.08 K
44. NC(=O)Cc1ccc(NC(=O)c2cc(Br)ccc2Cl)cc1  -0.11 K
45. c1ccc(CN2CCCCCC2)c(CNc2ccc3nnnn3n2)c1  -0.11 K
46. CC1CN(S(=O)(=O)c2cccc(C(=O)OCC(=O)COC(=O)c3cccc(S(=O)(=O)N4CC(C)OC(C)C4)c3)c2)CC(C)O1 (centres unmarked)  -0.11 K
47. O=C(NCc1cccc(NC(=O)C2CC2)c1)c1ccc(C(=O)c2ccccc2)cc1  -0.11 K
48. CCCOCC(=O)O  -0.13 K
49. CC(O)CC(C)(C)CNC(=O)Nc1ccc(F)cc1 (centres unmarked)  -0.13 K
50. Cn1cc(C(=O)Nc2cccc(C3(C)NC(=O)NC3=O)c2)c2ccccc21 (centres unmarked)  -0.14 K
51. CCOc1cc(N2CCOCC2)c(OCC)cc1NC(=O)C1=COCCO1  -0.15 K
52. CCCCOc1cc(C2NC(N)=Nc3nc4ccccc4n32)ccc1OC (centres unmarked)  -0.17 K
53. O=c1c2ccccc2ncn1CC(O)c1ccccc1Cl (centres unmarked)  -0.17 K
54. CCC(N)COC (centres unmarked)  -0.18 K
55. CC1(C)CC1N (centres unmarked)  -0.22 K
56. O=C(C1=C(O)C(=O)N(CCCN2CCOCC2)C1c1ccco1)c1ccco1 (centres unmarked)  -0.22 K
57. O=C1CCCN1Cc1ccc(-c2ccccc2CNC(=O)C23CC4CC(CC(C4)C2)C3)cc1  -0.28 K
58. NC(=O)c1cc2c(ccc3ccccc32)o/c1=N\c1ccc(Br)cc1  -0.32 K
59. Cc1ccc2c(c1)c(=O)n(C)c1nnc(CN3CCc4ccccc4C3)n21  -0.32 K
